# Assay outcomes deposited in PubChem by several laboratories.
# MIN6 prolif-1 = inducers of MIN6 beta-cell proliferation, primary screen, ATP luminescence, uHTS; MIN6 cells proliferation, ATPlite luminescence, 48 h; cells starved in 0.2% serum; 100% = growth in 10% serum; proliferation, % at 10 µM; 330,000 compounds, 0.29% hits;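 active = compounds whose signal lies at least 3.5 SD above the mean of all wells on their plate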;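 note: 0% = DMSO-treated cells in low-serum medium and 100% = 10% serum control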
# DAGLB inhibitor = DAGLB lipase inhibitors, primary screen, biochemical, fluorescence, HTS. HEK293T DAGLB membrane lysate, EnzChek fluorogenic substrate. inhibition, % at 5.17 µM. 340,000 compounds, 0.059% hits; in the data active = inhibition above about 34%;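 note: 0% = enzyme with vehicle and 100% = wells lacking enzyme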
# HDAC3 inh = HDAC3 deacetylase inhibitors, primary screen, biochemical, fluorescence, cell-free homogeneous | inhibition, % at 8.3 µM | AID 2718, 2010 | recombinant HDAC3, fluorogenic peptide/trypsin coupled | 320,000 compounds, 0.15% hits | Histone deacetylase 3 (Homo sapiens), O15379; in the data active = inhibition above about 26%, passing the limit was not always enough; inconclusive = no clear call, values can overlap the other calls
# Rtt109 Vps75 = inhibitors of C. albicans Rtt109/Vps75 HAT, primary screen, biochemical, ThioGlo CoA-SH fluorescence, plate reader; Histone acetyltransferase RTT109 (Candida albicans (strain SC5314 / ATCC MYA-2876)), …; purified Rtt109/Vps75, 4 h; inhibition, % at 34.9 µM; 330,000 compounds, 0.16% hits; AID 540336, 2011;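 active = inhibition of at least 50% in every replicate; inconclusive = best replicate reaches 50% inhibition but some replicates fall short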
# Target sequence (Q5AAJ8 whole entry, looked up): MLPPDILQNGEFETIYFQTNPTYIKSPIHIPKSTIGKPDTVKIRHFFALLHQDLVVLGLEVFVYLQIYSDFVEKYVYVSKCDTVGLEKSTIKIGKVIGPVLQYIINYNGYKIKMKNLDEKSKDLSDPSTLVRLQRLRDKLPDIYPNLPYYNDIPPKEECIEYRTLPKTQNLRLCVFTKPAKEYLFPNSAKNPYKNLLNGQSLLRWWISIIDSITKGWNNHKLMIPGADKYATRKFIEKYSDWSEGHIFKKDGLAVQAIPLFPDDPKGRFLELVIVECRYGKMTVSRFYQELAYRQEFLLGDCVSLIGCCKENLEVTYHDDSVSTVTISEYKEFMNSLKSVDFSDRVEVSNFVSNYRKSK
# V-ATPase pHluor = regulators of yeast V-ATPase proton pumping, primary screen, pHLuorin cytosolic pH fluorescence | S. cerevisiae | response, % at 10 µM | 350,000 compounds, 0.37% hits | AID 504577, 2011; in the data active = response mostly above about 7.3%, no sharp cut-off; inactive = mostly below about 5.4%; note: actives read high
# MIN6 prolif-2 = inducers of beta-cell proliferation in MIN6, confirmation, MIN6 cells, mouse. shares compounds with MIN6 prolif-1. ATPlite luminescence, 48 h; cells kept in 0.2% serum; scaled between 0.2% and 10% serum. proliferation increase, % at 50 µM. 920 tested, under 10 active. AID 463095, 2010;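 active = proliferation increase above 40% at any of the four tested concentrations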
# * marks the source's active call; other numbers are inactive results; ? = inconclusive; / = not tested or not shown. An excerpt weighted towards active compounds, which were near 0.96% of everything screened.
SMILES,MIN6 prolif-1,DAGLB inhibitor,HDAC3 inh,Rtt109 Vps75,V-ATPase pHluor,MIN6 prolif-2
O=C(CN1CCN(c2ccc(F)cc2)CC1)N1N=CCC1c1ccccc1 (stereo not given),-2,-3,1,-11,-3,/
CCCC(=O)n1nc(-c2ccc(OC)cc2)nc1N,2,1,8,-6,-1,/
CC(C)Cn1nc(NC(=O)c2ccco2)c2cc3ccccc3nc21,6.8*,1,2,-18,1,-2
Cc1ccc(OCCN2C(=O)NC3(CCc4ccccc4C3)C2=O)cc1 (stereo not given),7.2*,-4,-4,/,-2,-6
Cc1ccc(NCCC(=O)c2ccc(Br)cc2)cc1,1,-7,-14,9,1,/
O=C(Cc1ccc(-c2ccccc2)cc1)Nc1ccccc1,6.0*,-5,-9,-9,-2,-1
Cc1cccc(-n2nnc(C(=O)NCc3ccco3)c2N)c1,-2,0,2,-5,2,/
CCOC(=O)c1c2n(c3ccc(O)cc13)CCC2,9.1*,2,-3,-20,-1,0
COc1cc(SC)ccc1C(=O)N1CCN(c2ccccc2F)CC1,1,-3,2,6,0,/
Clc1ccc(-c2noc3c2-c2nc(Cc4cccc5ccccc45)sc2CC3)cc1,-6,-4,2,-10,-1,/
O=C(CSc1ccc2nnc(CCNC(=O)c3ccccc3)n2n1)NCCc1ccccc1,10*,3,-2,-5,0,2
CC(C)CN(C(=O)CN1CCN(c2ccc(F)cc2)CC1)c1c(N)n(CC(C)C)c(=O)[nH]c1=O,0,0,-13,-3,-4,/
O=S(=O)(c1ccccc1)N1CCN(c2cccc(Cl)c2)CC1,7.2*,-5,-8,-7,-2,-6
CC(C)Nc1nc(NC(C)(C)C)nc(Oc2ccc(=O)n(C)n2)n1,7.4*,0,1,8,3,4
O=S(=O)(c1ccc(F)cc1)N1CCc2ccccc2C1,1,-6,4,12,-2,/
Nc1ncnc2c1ncn2[C@H]1C[C@H](O)[C@@H](COP(=O)(O)O)O1,13*,1,3,0,-1,0
CCOc1ccc(CCNS(=O)(=O)c2ccc3c(c2)N(C(C)=O)CCO3)cc1OCC,15*,-1,-1,9,0,-2
Cc1cc(C)c2c(N)c(S(=O)(=O)c3ccccc3)sc2n1,1,-5,-2,0,-3,/
COC(=O)Cc1c(O)ccn(CCc2ccc(OC)c(OC)c2)c1=O,7.2*,0,-3,-5,-2,1
Cn1c(CNC(=O)c2ccc3c(c2)OCO3)nnc1SCC(=O)Nc1ccc(F)cc1F,-2,0,-3,-13,-4,/
CC1=C(C(=O)Nc2ccccc2)C(c2ccncc2)C(C#N)=C(SCC(=O)NC2CC2)N1 (stereo not given),8.3*,-1,-3,0,-3,2
CNC(=S)N/N=C/c1ccc(OCC(=O)Nc2c(C)cc(C)cc2C)c(OC)c1,0.0*,3,4,0,4,-1
COc1cccc(CNC(=O)CCNC(=O)N2CCn3c2nc2ccccc23)c1,-1,0,11,4,-6,/
Cc1ccccc1-n1c(SCC(=O)N(C)C2CCS(=O)(=O)C2)nnc1-c1ccncc1 (stereo not given),0,-3,8,-5,-1,/
COc1ccc(-c2csc3ncnc(N4CCN(C(=O)c5ccco5)CC4)c23)cc1,11*,-4,0,-6,1,-5
SMILES,MIN6 prolif-1,DAGLB inhibitor,HDAC3 inh,Rtt109 Vps75,V-ATPase pHluor,MIN6 prolif-2
Cc1cc(C)c(NC(=O)COC(=O)c2cccc3c2C(=O)c2ccccc2C3=O)c(C)c1,0,0,-1,5,-2,/
CCC(C)C(=O)Nc1ccc([N+](=O)[O-])cc1OC (stereo not given),-2,0,7,0,8,/
O=C(CCCc1ccccc1)Nc1ccc2c(c1)OCCO2,4,-4,0,5,2,/
CCOC(=O)C1=C(COC(=O)/C=C/c2ccc(OC)cc2OC)NC(=O)NC1C (stereo not given),13*,-3,5,2,4,2
Nc1cc(C(F)(F)F)ccc1OCC1CCCO1 (stereo not given),3,0,5,-3,3,/
O=C(NCc1ccco1)C(c1ccco1)N(Cc1cccs1)C(=O)Cn1nnc2ccccc21 (stereo not given),8.0*,2,4,-13,3,0
O=C(O)/C=C/c1ccc([N+](=O)[O-])o1,-2,2,1,-2,-1,/
CS(=O)(=O)N1CCC(C(=O)NCc2ccco2)CC1,7.7*,-2,/,4,-4,-3
COC(=O)C1CCN(Cc2c(C(=O)N3C[C@@H](C)O[C@@H](C)C3)nc3ccc(Cl)cn23)CC1,1,-3,6,-12,0,/
CN1CCN(C(=O)CCCN2C(=O)/C(=C/c3ccccc3)SC2=S)CC1,7.5*,0,3,23,-2,-6
CCOC(=O)c1nc(N2CCN(C(=O)OCC)CC2)c2c3c(sc2n1)CCCC3,-4,-5,-11,13,0,/
O=C(CNC(=O)c1ccncc1)N/N=C/c1ccccc1[N+](=O)[O-],-2,0,3,/,2,/
COc1ccc(CS(=O)(=O)CC(C)(O)c2ccccc2Cl)cc1 (stereo not given),8.9*,0,4,0,2,-4
CCn1c(O)c(C=NC2CCCC2)sc1=S,-2,1,0,-18,9,/
O=C(COc1ccccc1Cl)N(Cc1ccco1)C1CCS(=O)(=O)C1 (stereo not given),2,-5,-3,1,-2,/
CCN(CC)c1ccc(N=Nc2ncn[nH]2)cc1,-4,/,-10,23,1,/
Cc1cc(C)cc(N2C(=O)CC(Sc3nnnn3-c3ccccc3)C2=O)c1 (stereo not given),-6,-1,0,4,4,/
Cc1ccc(C2=CC(c3ccccc3)n3ncnc3N2)cc1 (stereo not given),12*,-1,-16,-4,1,-6
CC1=C(C(=O)NCc2ccc(Cl)cc2)C2(CCC(C)CC2)OC1=O (stereo not given),-3,-5,0,-5,1,/
CC(C)(C)N(NC(=O)OCc1ccccc1)C(=O)c1ccccc1Cl,0.0*,-3,0,-4,0,-4
